# Data as given in PubChem BioAssay (NCI).
# About 83,000 compounds went through this panel and 20% of them were active in at least one assay; those are over-represented in the sample as a whole.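 Single-concentration screen, 48 h exposure, 96-well plates. Endpoint: percent growth. Below 10 = active.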 A number with no mark means an inactive call. Activity calls are given as the source filed them.
# Columns and labels:
# Assay in all cases: NCI-60 one-dose screen, 48 h (100 = growth as untreated, 0 = no growth, -100 = all killed)
# Conditions in all cases: 10 µM unless noted
# HCT-15 colon = system: HCT-15 colon
# HT29 colon = system: HT29 colon
# SNB-75 CNS = system: SNB-75 CNS
# SNB-19 CNS = system: SNB-19 CNS
# U251 CNS = system: U251 CNS
# PC-3 prostate = system: PC-3 prostate
# SK-MEL-5 melanoma = system: SK-MEL-5 melanoma
# UACC-62 melanoma = system: UACC-62 melanoma
# LOX IMVI melanoma = system: LOX IMVI melanoma
# SK-MEL-28 melanoma = system: SK-MEL-28 melanoma
# SK-MEL-2 melanoma = system: SK-MEL-2 melanoma
# EKVX NSCLC = system: EKVX NSCLC
# SN12C renal = system: SN12C renal
# UO-31 renal = system: UO-31 renal
# TK-10 renal = system: TK-10 renal
# ACHN renal = system: ACHN renal
# CAKI-1 renal = system: CAKI-1 renal
# A498 renal = system: A498 renal
# CCRF-CEM leukemia = system: CCRF-CEM leukemia
# MOLT-4 leukemia = system: MOLT-4 leukemia
SMILES,growth (HCT-15 colon),growth (HT29 colon),growth (SNB-75 CNS),growth (SNB-19 CNS),growth (U251 CNS),growth (PC-3 prostate),growth (SK-MEL-5 melanoma),growth (UACC-62 melanoma),growth (LOX IMVI melanoma),growth (SK-MEL-28 melanoma),growth (SK-MEL-2 melanoma),growth (EKVX NSCLC),growth (SN12C renal),growth (UO-31 renal),growth (TK-10 renal),growth (ACHN renal),growth (CAKI-1 renal),growth (A498 renal),growth (CCRF-CEM leukemia),growth (MOLT-4 leukemia)
O=C(O)CC(C(=O)O)/C(=C\c1ccccc1)c1ccccc1 (stereo not given),107%,114%,83.2%,109%,99.8%,96.6%,94.8%,101%,99.1%,103%,109%,110%,104%,89.1%,108%,104%,103%,93%,94.6%,98.9%
O=C(Nc1cccnc1Nc1ccc(Cl)cc1)c1cn(Cc2cccc(Oc3ccccc3)c2)nn1,25.6%,27.2%,42.1%,50.1%,39.4%,35%,12.6%,30.6%,31.1%,61.7%,61.8%,53.5%,46.4%,31.9%,82.4%,55.2%,53.6%,26.6%,39%,28.8%
N#CC1=C(N)Oc2c(sc3c(F)cccc23)C1c1ccc([N+](=O)[O-])cc1 (stereo not given),-54.5% (active),-13.6% (active),-35.3% (active),-27.9% (active),-64.5% (active),-10.4% (active),-95.9% (active),-75.6% (active),-83.1% (active),-44.1% (active),-42.2% (active),-2.24% (active),-79% (active),-26.4% (active),-7.94% (active),-2.28% (active),0.858% (active),-36.3% (active),3.46% (active),-1.93% (active)
CC(=O)c1c(Nc2cccc(F)c2)[nH]c2c(Cl)cc(Cl)c(Cl)c2c1=O,8.24% (active),4.86% (active),-9.54% (active),16.6%,3.22% (active),10.3%,-68.7% (active),-18.7% (active),9.99% (active),5.27% (active),-37.5% (active),10.8%,-0.0775% (active),6.24% (active),12.5%,2.02% (active),-5.89% (active),-41.6% (active),8.65% (active),4.94% (active)
Brc1ccc(Nc2nc(Nc3cnc4ccccc4c3)c3[nH]cnc3n2)cc1,83%,70.7%,77.5%,93.6%,89.4%,27.6%,72.6%,66.8%,63.7%,94.2%,78.2%,40.3%,88.3%,70.3%,113%,77.5%,82.9%,79.6%,60.6%,78.3%
CNCC[C@H](Oc1cccc2ccccc12)c1cccs1,101%,71.8%,61.5%,97.8%,85.3%,68.9%,93%,91.3%,74.1%,91.5%,104%,78.9%,79.1%,63.7%,90%,96.9%,88.4%,111%,91.9%,50.4%
CCCCCCCCn1ccc2cc(NC(=O)CN3CCN(c4cc(C)nc(Cl)n4)CC3)ccc21,76.3%,77.3%,82.9%,88.9%,89.5%,61.4%,59.3%,64.5%,94.2%,90.9%,109%,64.4%,100%,63.5%,95.1%,86.3%,92.6%,97.5%,-35.7% (active),26.2%
COc1ccc2cc(-c3nc4ccc(C)cn4c3NCc3ccco3)c(=O)[nH]c2c1,75.8%,79.9%,56%,34.6%,75.1%,46.1%,56.9%,46%,75.8%,81.8%,105%,55.9%,76.1%,47.8%,71%,45.4%,50.8%,43.8%,62.3%,52.7%
CCOC(=O)C1=C(CCl)N(C)C(=O)NC1c1ccc2c(c1)OCO2 (stereo not given),34.4%,38.7%,28.8%,84.5%,68%,36.8%,81.9%,73.2%,40.9%,79%,58.8%,71.9%,58.6%,69.5%,45.2%,49.5%,36.7%,55.8%,12%,53.2%
COc1ccc(-c2nc3ccc(C)cc3c3c2c(=O)n(C)c(=O)n3C)cc1OC,108%,108%,92.9%,98.7%,96.9%,97.5%,103%,89.5%,95.6%,112%,123%,102%,98%,106%,106%,97.7%,88.4%,94%,92.3%,101%
COCCn1cc(-c2csc(-c3c[nH]c4ccc(F)cc34)n2)c2cccnc21,14.7%,11.8%,39.7%,58.1%,32.5%,22.5%,1.53% (active),42.5%,21.8%,46.6%,25.3%,38%,66.7%,38.4%,33.1%,41.9%,45.3%,9.07% (active),20.1%,14.2%
COc1c2c(cc3c1C(=O)N[C@@H]1[C@@H](O)[C@@H](O)[C@H](O)C[C@@H]31)OCCO2,102%,106%,99.3%,102%,100%,97.7%,99.1%,96.7%,101%,106%,100%,98.2%,103%,86.4%,95.7%,103%,94%,104%,105%,99.6%
COc1cc(/C=C/c2cc(/C=C/c3ccc(O)c(OC)c3)n(C(=O)Nc3ccc(Cl)cc3)n2)ccc1O,7.86% (active),-11.1% (active),18.7%,9.25% (active),4.31% (active),4.24% (active),-29.7% (active),4.06% (active),3.04% (active),12.7%,-23.5% (active),16.9%,9% (active),2.71% (active),23.1%,9.29% (active),0.131% (active),-0.596% (active),4.45% (active),-2% (active)
CC1=C(Cl)C(=O)c2cc(C)ccc2C1=O,100%,103%,88.9%,106%,96.2%,89.6%,101%,96%,100%,94.9%,99.9%,94.2%,93.7%,73.3%,108%,96.9%,86.7%,97.2%,102%,98.1%
CNCCCNc1nc2ccccc2c2c(=O)c3cc(Cl)ccc3sc12,-19.5% (active),-92.4% (active),61%,55.7%,-87.2% (active),32.8%,71.4%,10.9%,-90.3% (active),50.8%,95.3%,76.7%,24.9%,7.83% (active),68.9%,13.3%,43.8%,76.2%,12.3%,-42% (active)
